In the library only some 2.4% were active in any assay of this set; here they are far more common.
CHO-K1 Ca ag – counter-screen for M1 agonists: effect in parental CHO-K1 cells; 0.48% of 360,000 active; Fluo-8 calcium fluorescence; scaled to maximal ATP response, vehicle zero; AID 602248, 2012; activation, % at 3 µM; in the data active means activation above about 15%;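 further: untransfected CHO-K1 host cells lacking M1 receptor as counterscreen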
CHRM1 agonist – human M1 muscarinic receptor agonists, primary screen, Fluo-8 calcium fluorescence, CHO-K1 cells, HTS | CHO-K1 hM1, agonist mode; 0% DMSO, 100% acetylcholine EC100 | activation, % at 3 µM | 0.33% of 360,000 active;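 active means activation above the run's mean compound activation plus 3 SD, cut at about 16% in these data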;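 further: peak over basal fluorescence ratio within a 140 s kinetic read after compound addition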
Target sequence (P11229 whole entry, looked up): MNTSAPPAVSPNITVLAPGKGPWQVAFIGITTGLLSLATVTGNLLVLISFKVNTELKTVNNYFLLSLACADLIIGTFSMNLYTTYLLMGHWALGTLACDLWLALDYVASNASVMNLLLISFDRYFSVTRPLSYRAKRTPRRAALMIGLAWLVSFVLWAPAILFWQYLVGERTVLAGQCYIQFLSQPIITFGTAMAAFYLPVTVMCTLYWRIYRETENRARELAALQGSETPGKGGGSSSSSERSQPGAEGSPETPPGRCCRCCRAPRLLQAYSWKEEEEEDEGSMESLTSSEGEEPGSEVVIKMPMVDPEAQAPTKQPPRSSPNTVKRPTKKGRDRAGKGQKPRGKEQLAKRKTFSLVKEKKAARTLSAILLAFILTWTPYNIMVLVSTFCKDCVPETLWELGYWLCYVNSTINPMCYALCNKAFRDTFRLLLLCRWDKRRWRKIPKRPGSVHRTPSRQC
CHRM1 antagonist – human M1 muscarinic receptor antagonists, primary screen, CHO-K1 cells, Fluo-8 calcium fluorescence, 1536-well; Muscarinic acetylcholine receptor M1 (Homo sapiens), P11229; CHO-K1 hM1, ACh EC80 antagonist; inhibition, % at 3 µM; 1.3% of 360,000 active; AID 588852, 2011;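 active means percent inhibition above its own plate's cutoff, namely the mean of that plate's compound wells plus 3 SD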;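 further: peak over basal fluorescence ratio during 140 s after agonist addition; 0% = ACh EC80 plus DMSO and 100% = DMSO alone without agonist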
CHO-K1 Ca PAM – nonselective calcium activators in parental CHO-K1 cells, primary screen, counter-screen for M1 PAM project, cell-based, Fluo-8 calcium fluorescence, full deck, 1536-well; ATP EC20; 0% at ATP EC20, 100% at ATP max; 0.02% of 360,000 active; activation, % at 3 µM; AID 602247, 2012;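 active means activation above the run cutoff, the mean activation of all test compounds plus 3 SD, cut at about 40% in these data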;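 further: peak over basal fluorescence ratio in a 140 s read after ATP addition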
CHO-K1 Ca antag – M1 antagonist counterscreen hit in parental CHO-K1 cells; ATP-induced calcium, Fluo-8 fluorescence; inhibition, % at 3 µM; 0.6% of 360,000 active;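 active means inhibition above a per-plate cutoff, the plate's mean sample inhibition plus 3 SD, cut at about 24% in these data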;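 further: 0% = DMSO plus EC80 ATP and 100% = DMSO alone without ATP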
CHRM1 PAM – human M1 muscarinic receptor positive allosteric modulators, primary screen, CHO-K1 cells, Fluo-8 calcium fluorescence, 1536-well | activation, % at 3 µM | 0.088% of 360,000 active | Muscarinic acetylcholine receptor M1 (Homo sapiens), P11229 | CHO-K1 hM1, ACh EC20; 0% = ACh EC20, 100% = maximal ACh; in the data active means activation above about 19%, passing the limit was not always enough
Numbers without * were called inactive.

SMILES | CHO-K1 Ca ag | CHRM1 agonist | CHRM1 antagonist | CHO-K1 Ca PAM | CHO-K1 Ca antag | CHRM1 PAM
CN(C)CC/C=C1\c2ccc(F)cc2Sc2cc(F)c(Cl)cc21 | 2 | -9 | 100* | 19 | 0 | -28
Cc1nn(C(=O)c2cccc([N+](=O)[O-])c2)c(C)c1Sc1ccccc1 | -1 | -4 | 15 | -8 | 26* | -1
Cc1cnc(C2OCCO2)c2cccc([N+](=O)[O-])c12 | 0 | -4 | -11 | 15 | -5 | 8
Cc1nnc(SCC(=O)NC(C)(C)C)n1NCc1cccc(Br)c1 | 2 | 1 | -7 | 8 | -4 | 10
O=C(Nc1cccc(C(=O)NC2CC2)c1)c1ccc(Cl)c(S(=O)(=O)N2CCOCC2)c1 | 3 | -3 | 13 | -9 | -4 | -7
CCOc1ccc(C(=O)CCC(=O)N(CC)CC(=O)Nc2c(F)cccc2F)cc1 | 0 | -4 | -2 | -3 | -10 | 7
CC1(c2ccc(OC(F)F)cc2)NC(=O)N(CC(=O)c2ccc3c(c2)OCO3)C1=O (stereo not given) | 36* | 43* | 1 | -16 | 0 | -10
Cc1cc(C(=O)Nc2ccon2)ccc1[N+](=O)[O-] | 21* | -2 | -6 | 2 | 2 | 7
Cc1ccc(/C=C2/NC(=O)N(Cc3ccccc3)C2=O)s1 | 2 | -1 | 11 | -8 | 27* | -7
Cn1c(=O)c(NC2CCCCC2)c2c3c(cccc31)C(=O)c1ccccc1-2 | 16* | 13 | 16 | 3 | 11 | -14
CC(=O)c1ccc(OCCCC(=O)OCC(=O)N2CCN(S(=O)(=O)c3ccc(C)cc3C)CC2)cc1 | 18* | 3 | 29* | -3 | 14 | -9
S=C(Nc1ccc(Cl)cc1)N(CCCN1CCOCC1)Cc1cccs1 | 2 | -9 | 45* | 7 | -21 | -25
Cc1c(NC(=O)C(C)OC(=O)Cc2ccc(F)cc2)c(=O)n(-c2ccccc2)n1C (stereo not given) | 0 | -1 | 38* | -17 | 25* | -14
O=C(CSC1=NS(=O)(=O)c2cc(Cl)ccc2N1)NCc1ccc(F)cc1 | 0 | -3 | 5 | -11 | 30* | -2
CCC(=O)c1ccc(OCc2ccc(C(=O)c3ccccc3)cc2)cc1 | 12 | -3 | 51* | -9 | 11 | -19
CCOC(=O)c1ccc(NC(=S)NC2CCCC2)cc1 | 6 | -7 | 7 | -12 | 17 | -4
CN(CC(=O)Nc1ccccc1F)CC(=O)Nc1ccc(F)c(F)c1F | 2 | -6 | -3 | 6 | 1 | 2
O=[N+]([O-])c1ccc(COc2ccc(CNc3ccccc3)cc2)cc1 | 10 | -10 | 26* | 14 | -3 | -23
COCCOC(=O)CSc1ncccc1-c1nc2cc(C)c(C)cc2[nH]1 | 1 | -1 | -10 | 14 | -4 | 14
O=C1CC(c2ccccc2)CC2=C1C1(CCCC1)N=C(Nc1nc3ccccc3o1)N2 (stereo not given) | 0 | -1 | 8 | -4 | 1 | -11
COc1ccc(OCC(O)CNCCOc2ccccc2OC)c(C(C)(C)C)c1 (stereo not given) | 11 | -1 | 6 | -1 | -2 | 1
Cc1nnc2ccc(-c3cccc(NS(=O)(=O)c4ccccc4Cl)c3)nn12 | 0 | -7 | 2 | 7 | -21 | -3
COC(=O)c1ccccc1NC(=O)NN1CCN(C)CC1 | 1 | -5 | -2 | -6 | 1 | 4
Cc1ccc2c(c1)CCCN2CC(=O)Nc1cccc(S(=O)(=O)N2CCCC2)c1 | 1 | -8 | 32* | -16 | -3 | -17
CCC(=O)Nc1nc(-c2ccc3c(c2)CC(C)N3S(C)(=O)=O)cs1 (stereo not given) | 4 | -5 | -2 | 11 | 0 | -1
CC1CCC(C(C)C)C(OC(=O)COC(=O)c2ccc(N)cc2)C1 (stereo not given) | 1 | -8 | -5 | 23 | -7 | 7

Source: PubChem
